Data on five molecules can be found in PubChem BioAssay (NCATS).

Results filed as inconclusive are left out. Calls of active or inactive are those of the source. Unless noted, calls follow the shape of the dose curve; as a rule, active = well fitted curve in either direction with a large enough effect (not every such curve was filed as active); inconclusive = small, poorly fitted or top-dose-only effect, or another doubt; inactive = flat fitted curve, though single readings scatter.

Test [1] can be described thus: AP1 Signaling Pathway (AID 357).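 Also: ME-180 reporter cells stimulated with EGF at its EC50 level; % is scaled to controls: 0 for no effect and ±100 for the full control effect.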 The conditions noted are these: ME-180 AP-1-bla reporter, EGF-induced, beta-lactamase ratio, 5 h; at 7.69 µM (top of the series) unless noted. An outline of the steps: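 AP-1-bla ME-180 cells, Opti-MEM + 0.5% dialyzed FBS, plated overnight 37 °C. Cpd titration + EC50 EGF, 5 h 37 °C. CCF4 2.5 h RT; ex 405, em 460/530 ratio → %activity, AC50.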

In test [2] the target is Cytochrome P450 1A2 (Homo sapiens) (UniProt P05177). Kind of test: p450-cyp1a2 (AID 410; calls by dose curve; also: potency is read from the fitted curve at half-maximal effect;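 as to activity change, negative = inhibition: -100% = full effect of reference inhibitor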). The conditions noted are these: recombinant CYP1A2, luciferin-ME demethylation, luminescence; series mostly up to 11.4 µM. An outline of the steps:
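Read-out is luminescence from luciferin produced by CYP1A2 demethylation of Luciferin-ME (100uM, at Km). Detection reagent stopped the 60 min NADPH-dependent reaction; signals were normalized to 57 uM furafylline.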

Test [3] can be described thus: NFAT Signaling Pathway (AID 444).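 Also: carbachol stimulus at about its EC50 of 1 µM final; % is scaled to controls: 0 for no effect and ±100 for the full control effect.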 The conditions noted are these: Jurkat NFAT-bla M1, carbachol, beta-lactamase ratio, 5 h; at 7.69 µM (top of the series) unless noted. The method, boiled down: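 Read-out: CCF4 FRET ratio (460 nm/530 nm) after 1 h RT dye loading, used for %activity and AC50 from titration series. Cells: Jurkat NFAT-β-lactamase/M1 line, treated with compound plus 1 uM carbachol for 5 h, 37 °C.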

Test [4] is described as follows: Stat Signaling Pathway (AID 446).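 Also: ME-180 cervical cancer cells given 40 pM IL-6 alongside compound; SIE-controlled beta-lactamase reporter measured as 460/530 nm FRET emission ratio; % is scaled to controls: 0 for no effect and ±100 for the full control effect.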 The conditions noted are these: ME-180 (cervical carcinoma) SIE beta-lactamase reporter, IL-6 stimulated, 5 h; at 7.69 µM (top of the series) unless noted. An outline of the steps: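 Overnight-plated ME-180 cells bearing a STAT Inducible Element beta-lactamase reporter; 5 h co-exposure to compound and 40 pM IL-6; values normalized to 300 pM IL-6 and 125 nM JAK inhibitor controls.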

Test [5] concerns the target Glucocorticoid receptor (Homo sapiens) (UniProt P04150). Kind of test: GR-GFP Redistribution (AID 450;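 active = compounds whose dose series gives a full or clear partial fitted curve of increased nuclear translocation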; also: potency is read from the fitted curve at half-maximal effect). The conditions noted are these: U2OS GR-GFP nuclear translocation, laser cytometry, 2 h.
For test [6] the target is unchanged. Kind of test: GR-EFC Redistribution (AID 451; calls by dose curve; also: potency is read from the fitted curve at half-maximal effect). The conditions noted are these: CHO-K1 GR-EFC translocation, beta-gal luminescence, 2 h. An outline of the steps: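 Translocation of GR-ED fusion to nuclear EA restores b-gal, read by luminescence after 1 h room-temperature detection. Engineered CHO-K1 biosensor cells, 1,000/well, exposed 2 h at 37 C to titrations up to 46 uM final.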

Test [7] concerns the target Mitogen-activated protein kinase 10 (Mus musculus) (UniProt Q61831). In words: JNK3 AlphaScreen Assay (AID 530).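 Also: kinase came from lysate of stimulated human HepG2 cells; signal reports phosphorylation of biotinylated GST-cJun 1-79 at Ser73 with 10 µM ATP; % is scaled to controls: 0 for no effect and ±100 for the full control effect.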 The conditions noted are these: JNK3 lysate, c-Jun phosphorylation; series mostly up to 11.4 µM. An outline of the steps: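 Kinase buffer: 20 mM Tris-HCl pH 7.6, 10 mM MgCl2, 1 mM DTT, 0.1 mM Na3VO4, 0.01% Tween-20; ATP 10 uM. Substrate biotin-GST-cJun(1-79), enzyme from activated HepG2 lysates. Detection by Ser73 phospho-antibody AlphaScreen.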
On the technique in general: In Alpha technology, singlet oxygen from a donor bead excites a nearby acceptor bead.

The target in test [8] is 3',5'-cyclic-AMP phosphodiesterase 4B (Homo sapiens) (UniProt Q07343). In words: qHTS Assay for Inhibitors of PDE-IV (AID 607; active = well fitted activation curve with a large enough effect in the main read-out, with a control signal flat, not every such curve was filed as active; also: % of control where 0% means no effect). The conditions noted are these: HEK293 ACTOne CNG channel cells, membrane potential fluorescence; series mostly up to 22.9 µM. An outline of the steps: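 Live HEK293 cells with a modified cyclic nucleotide-gated (CNG) channel report intracellular cAMP via membrane-potential dye fluorescence (ex 535/em 590 nm). Endogenous PDE-IV was targeted. Compounds were tested at up to 22.9 uM final; RO 20-1724 100 uM served as control.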
Chain of 3',5'-cyclic-AMP phosphodiesterase 4B (Homo sapiens) (Q07343 whole entry, looked up): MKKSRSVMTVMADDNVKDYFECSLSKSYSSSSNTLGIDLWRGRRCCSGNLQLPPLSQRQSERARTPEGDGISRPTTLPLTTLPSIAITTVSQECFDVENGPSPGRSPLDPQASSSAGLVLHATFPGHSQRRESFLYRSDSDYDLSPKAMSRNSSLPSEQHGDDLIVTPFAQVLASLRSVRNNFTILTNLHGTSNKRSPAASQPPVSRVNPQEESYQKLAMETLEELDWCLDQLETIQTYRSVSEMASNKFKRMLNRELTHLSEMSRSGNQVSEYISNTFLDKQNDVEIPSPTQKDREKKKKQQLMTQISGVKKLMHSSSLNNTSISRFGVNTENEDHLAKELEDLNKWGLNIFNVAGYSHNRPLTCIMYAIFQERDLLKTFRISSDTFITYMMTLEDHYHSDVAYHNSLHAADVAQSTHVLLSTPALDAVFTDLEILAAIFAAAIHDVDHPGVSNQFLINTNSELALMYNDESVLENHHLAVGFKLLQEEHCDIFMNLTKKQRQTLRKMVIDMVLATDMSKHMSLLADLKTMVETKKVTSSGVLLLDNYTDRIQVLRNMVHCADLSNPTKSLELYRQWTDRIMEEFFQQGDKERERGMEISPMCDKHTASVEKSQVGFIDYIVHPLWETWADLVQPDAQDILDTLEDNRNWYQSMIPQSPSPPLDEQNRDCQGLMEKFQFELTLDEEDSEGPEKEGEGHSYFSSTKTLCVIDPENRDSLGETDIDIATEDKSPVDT
A general note: qHTS replaces the single test concentration by a dilution series.

The target of test [9] is Guanine nucleotide-binding protein G(i) subunit alpha-1 (Homo sapiens) (UniProt P63096). Kind of test: qHTS Assay for Inhibitors of RGS12 GoLoco Motif Activity (Green Fluorophore) (AID 879; active = well fitted curve in the direction sought with a large enough effect; an effect the other way counts as inactive or inconclusive;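 also: 0% = labeled peptide with Gαi1 and full inhibition = labeled peptide alone without protein; negative values mean loss of peptide binding seen as reduced polarization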). The conditions noted are these: Galphai1/FITC-RGS12 GoLoco peptide, fluorescence polarization; series mostly up to 57.1 µM. An outline of the steps: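 A drop in FITC polarization marked displacement of the FITC-tagged RGS12 GoLoco peptide (10 nM) from Gαi1 (50 nM). Compounds were incubated 10 min at room temperature in Tris pH 7.5 buffer containing 150 mM NaCl, 0.1 mM GDP and 0.05% NP40; unlabeled peptide titration served as control.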

Test [10] concerns the target Cytochrome P450 2C9 (Homo sapiens) (UniProt P11712). Kind of test: qHTS Assay for Inhibitors and Substrates of Cytochrome P450 2C9 (AID 883; active = well fitted curve in the direction sought with a large enough effect; an effect the other way counts as inactive or inconclusive; also: % is scaled to controls: 0 for no effect and ±100 for the full control effect; nearly all actives have a fitted effect of over 60% in size). The conditions noted are these: recombinant CYP2C9, luciferin-H luminescence, 60 min; series mostly up to 11.4 µM. An outline of the steps:
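Inhibition of CYP2C9 is scored as loss of luminescence, with 57uM sulphaphenazole defining 100% inhibition. Substrate Luciferin-H is used at 100uM, equal to its KM; enzyme at 10nM in 25mM KPO4, 60 min at 37C with NADPH regeneration.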

Test [11] can be described thus: qHTS Assay for Identification of Small Molecule Agonists for Thrombopoietin (TPO) Signaling Pathway (AID 917; active = well fitted curve in the direction sought with a large enough effect; an effect the other way counts as inactive or inconclusive; also: % is scaled to controls: 0 for no effect and ±100 for the full control effect). The conditions noted are these: TPO signaling pathway reporter cells, agonist qHTS, stimulated with TPO at its EC50; series mostly up to 38.5 µM. An outline of the steps: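 Stimulation at the TPO EC50 (26 pM final) was used to detect activators. Ba/F3 mouse cells bearing human TPO receptor and a luciferase reporter under the Glycoprotein IIb promoter were exposed to compounds for 24 hrs at 37 C.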

Test [12] deals with Pyruvate kinase (Leishmania mexicana) (UniProt Q27686). In words: qHTS Validation Assay for Inhibitors of Leishmania Mexicana Pyruvate Kinase (AID 945; active = well fitted curve in the direction sought with a large enough effect; an effect the other way counts as inactive or inconclusive;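 also: 0% = DMSO only neutral control wells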). The conditions noted are these: purified L. mexicana pyruvate kinase, enzyme activity, E451W mutant enzyme; series mostly up to 57.5 µM. An outline of the steps: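 Compounds are tested as eight-point concentration series. Reactions contain 0.2 nM LmPYK E451W, 0.5 mM PEP, 0.1 mM ADP, 7 mM MgCl2 and 50 mM KCl at pH 7.2, run 1 h at room temperature, then read by PKLight luminescence.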
Chain of Pyruvate kinase (Leishmania mexicana) (Q27686 2-499 E452W): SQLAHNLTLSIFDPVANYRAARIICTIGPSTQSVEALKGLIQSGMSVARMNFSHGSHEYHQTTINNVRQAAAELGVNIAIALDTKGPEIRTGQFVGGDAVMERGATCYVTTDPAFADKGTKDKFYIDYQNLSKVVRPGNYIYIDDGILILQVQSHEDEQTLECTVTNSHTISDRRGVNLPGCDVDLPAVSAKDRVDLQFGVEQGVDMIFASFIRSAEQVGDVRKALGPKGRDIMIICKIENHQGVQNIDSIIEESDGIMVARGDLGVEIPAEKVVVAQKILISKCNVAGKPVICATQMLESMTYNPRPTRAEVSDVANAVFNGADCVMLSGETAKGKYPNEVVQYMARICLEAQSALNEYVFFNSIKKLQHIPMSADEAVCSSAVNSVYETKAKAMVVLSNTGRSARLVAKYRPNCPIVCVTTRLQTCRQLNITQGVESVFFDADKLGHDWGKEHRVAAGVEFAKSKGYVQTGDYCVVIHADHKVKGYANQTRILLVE

The target in test [13] is Pyruvate kinase PKM (Homo sapiens) (UniProt P14618). In words: qHTS Assay for Activators of Human Muscle Pyruvate Kinase (AID 954; active = well fitted curve in the direction sought with a large enough effect, not every such curve was filed as active;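 also: 0% = uninhibited enzyme and -100% = no enzyme or full thiadiazolimine inhibition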). The conditions noted are these: purified human muscle pyruvate kinase, luciferase-coupled luminescence, 1 h; series mostly up to 57.5 µM. An outline of the steps:
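Screening used highly purified human pyruvate kinase M2 under submaximal activity, with PEP at its Km and ADP below Km. After an hour at room temperature, ATP was read by luciferase luminescence.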

In test [14] the target is Alpha-galactosidase A (Homo sapiens) (UniProt P06280). In words: Counterscreen for Glucocerebrosidase Inhibitors: qHTS Assay for Human alpha-Galactosidase at pH 4.5 (AID 992; active = well fitted curve in the direction sought with a large enough effect; an effect the other way counts as inactive or inconclusive; also: 0% is about no effect). The conditions noted are these: purified enzyme, fluorogenic substrate; series mostly up to 76.9 µM. An outline of the steps:
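Each compound is preincubated briefly with 2 nM enzyme before substrate addition (80 uM); plates then sit 20 min at ambient temperature, are quenched with 1M NaOH/1M glycine, and read fluorometrically.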

The target in test [15] is alpha-glucosidase (Oryza sativa, rice) (UniProt Q653V4). In words: Counterscreen for Glucocerebrosidase Inhibitors: qHTS Assay for Rice alpha-Glucosidase at pH 5.0 (AID 997; active = well fitted curve in the direction sought with a large enough effect; an effect the other way counts as inactive or inconclusive;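 also: 0% = full activity with enzyme and -100% = basal without enzyme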). The conditions noted are these: rice alpha-glucosidase enzyme activity; series mostly up to 76.9 µM. An outline of the steps: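 Endpoint fluorogenic assay at pH 5.0: compounds (0.7 nM to 77 uM) titrated against 4 nM rice enzyme and 400 uM 4-MU-alpha-glucoside for 20 min at room temperature; NaOH/glycine stop, read ex 365/em 440 nm, Hill-fitted AC50.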
(The purpose of a counterscreen is to sort out artefacts and off-target activity.)

Test [16] deals with Cytochrome P450 2C19 (Homo sapiens) (UniProt P33261). Kind of test: qHTS Assay for Inhibitors and Substrates of Cytochrome P450 2C19 (AID 899; active = well fitted curve in the direction sought with a large enough effect; an effect the other way counts as inactive or inconclusive; also: % is scaled to controls: 0 for no effect and ±100 for the full control effect; nearly all actives have a fitted effect of over 60% in size). The conditions noted are these: recombinant CYP2C19, luciferin-H EGE luminescence; series mostly up to 11.4 µM. The method, boiled down: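 5nM enzyme + 10uM Luciferin-H EGE (=KM), 50mM KPO4; cpd pin-transferred, 10 min 37C; NADPH regen, 60 min 37C; stopped w/ luciferin detection reagent, 20 min; luminescence. Normalized to 57uM ketoconazole (AC100).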
Chain of Cytochrome P450 2C19 (Homo sapiens) (P33261 whole entry, looked up): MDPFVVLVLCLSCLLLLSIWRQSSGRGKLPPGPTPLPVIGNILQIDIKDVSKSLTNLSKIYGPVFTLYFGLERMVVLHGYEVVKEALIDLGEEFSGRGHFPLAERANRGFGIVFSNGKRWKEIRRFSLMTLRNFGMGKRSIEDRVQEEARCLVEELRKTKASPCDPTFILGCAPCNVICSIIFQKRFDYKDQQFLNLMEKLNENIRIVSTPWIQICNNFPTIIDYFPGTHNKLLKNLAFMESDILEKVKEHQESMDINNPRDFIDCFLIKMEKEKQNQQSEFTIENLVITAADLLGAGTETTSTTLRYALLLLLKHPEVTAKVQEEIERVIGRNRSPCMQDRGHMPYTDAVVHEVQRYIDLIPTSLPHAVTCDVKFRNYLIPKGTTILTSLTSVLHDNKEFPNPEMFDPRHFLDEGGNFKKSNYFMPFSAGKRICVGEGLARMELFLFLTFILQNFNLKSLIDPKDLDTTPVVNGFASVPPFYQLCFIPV

For test [17], the target named is Lysosomal acid glucosylceramidase (Homo sapiens) (UniProt P04062). Kind of test: Glucocerebrosidase-p2 (AID 348; in the data active = potency below about 10 µM; also: potency is read from the fitted curve at half-maximal effect). The conditions noted are these: purified GBA, blue fluorogenic substrate, 40 min. An outline of the steps: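 Normal human glucocerebrosidase (0.2 nM) with blue fluorogenic substrate (80 uM final) in citrate/phosphate pH 5.9 with 10mM sodium taurocholate, 0.01% tween-20; 40 min RT, NaOH/glycine stop; fluorescence Ex 365/Em 440; AC50 from a titration from 0.6 nM upwards.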
Chain of Lysosomal acid glucosylceramidase (Homo sapiens) (P04062 whole entry, looked up): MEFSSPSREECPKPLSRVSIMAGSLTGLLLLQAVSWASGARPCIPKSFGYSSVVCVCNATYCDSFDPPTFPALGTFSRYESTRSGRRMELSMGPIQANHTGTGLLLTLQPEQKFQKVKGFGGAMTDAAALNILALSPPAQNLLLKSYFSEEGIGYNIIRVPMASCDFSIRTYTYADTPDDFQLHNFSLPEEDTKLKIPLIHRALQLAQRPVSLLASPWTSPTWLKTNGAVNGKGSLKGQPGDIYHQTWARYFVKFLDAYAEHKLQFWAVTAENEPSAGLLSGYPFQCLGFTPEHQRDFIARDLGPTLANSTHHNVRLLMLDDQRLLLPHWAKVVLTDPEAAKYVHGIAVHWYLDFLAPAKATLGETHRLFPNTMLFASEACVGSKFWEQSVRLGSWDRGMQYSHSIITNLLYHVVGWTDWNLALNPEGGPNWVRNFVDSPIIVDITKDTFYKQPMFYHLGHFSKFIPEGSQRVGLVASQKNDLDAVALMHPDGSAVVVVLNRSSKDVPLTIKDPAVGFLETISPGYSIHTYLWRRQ

Chain of Glucocorticoid receptor (Homo sapiens) (P04150 whole entry, looked up, the tested form may be a part): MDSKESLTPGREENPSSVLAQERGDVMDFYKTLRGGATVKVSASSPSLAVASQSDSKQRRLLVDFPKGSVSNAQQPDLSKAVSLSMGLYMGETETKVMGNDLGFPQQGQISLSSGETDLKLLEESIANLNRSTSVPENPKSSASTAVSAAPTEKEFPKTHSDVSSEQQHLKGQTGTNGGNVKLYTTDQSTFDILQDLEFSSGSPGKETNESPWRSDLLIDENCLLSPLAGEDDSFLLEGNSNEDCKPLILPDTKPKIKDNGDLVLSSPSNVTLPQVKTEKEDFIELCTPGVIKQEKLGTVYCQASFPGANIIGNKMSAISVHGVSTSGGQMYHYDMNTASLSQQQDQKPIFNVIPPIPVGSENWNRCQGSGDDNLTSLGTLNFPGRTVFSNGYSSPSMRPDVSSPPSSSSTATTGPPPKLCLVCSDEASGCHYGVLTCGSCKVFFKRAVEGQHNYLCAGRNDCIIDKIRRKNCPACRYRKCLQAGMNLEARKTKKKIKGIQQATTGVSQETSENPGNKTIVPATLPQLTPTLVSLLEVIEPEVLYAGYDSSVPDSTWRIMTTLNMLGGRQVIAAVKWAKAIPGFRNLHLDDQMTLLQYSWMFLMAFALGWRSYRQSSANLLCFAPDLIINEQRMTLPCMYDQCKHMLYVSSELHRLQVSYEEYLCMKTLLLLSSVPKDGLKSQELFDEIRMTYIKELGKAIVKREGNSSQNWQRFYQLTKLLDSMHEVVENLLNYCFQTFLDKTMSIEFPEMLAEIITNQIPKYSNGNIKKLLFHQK
Chain of Cytochrome P450 1A2 (Homo sapiens) (P05177 whole entry, looked up): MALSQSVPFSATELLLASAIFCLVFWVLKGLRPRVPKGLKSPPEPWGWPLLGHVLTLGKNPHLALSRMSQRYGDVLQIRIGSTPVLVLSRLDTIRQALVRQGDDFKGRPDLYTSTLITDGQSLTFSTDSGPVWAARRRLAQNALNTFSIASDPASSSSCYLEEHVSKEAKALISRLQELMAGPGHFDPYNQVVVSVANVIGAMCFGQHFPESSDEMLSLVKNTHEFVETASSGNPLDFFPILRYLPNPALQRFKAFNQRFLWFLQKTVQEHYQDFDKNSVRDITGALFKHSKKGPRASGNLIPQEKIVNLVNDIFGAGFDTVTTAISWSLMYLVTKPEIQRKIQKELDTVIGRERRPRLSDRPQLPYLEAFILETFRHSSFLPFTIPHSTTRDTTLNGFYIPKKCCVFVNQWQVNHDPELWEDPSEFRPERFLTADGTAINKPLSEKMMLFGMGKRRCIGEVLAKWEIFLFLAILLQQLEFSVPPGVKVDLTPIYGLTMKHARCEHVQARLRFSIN
Chain of Cytochrome P450 2C9 (Homo sapiens) (P11712 whole entry, looked up): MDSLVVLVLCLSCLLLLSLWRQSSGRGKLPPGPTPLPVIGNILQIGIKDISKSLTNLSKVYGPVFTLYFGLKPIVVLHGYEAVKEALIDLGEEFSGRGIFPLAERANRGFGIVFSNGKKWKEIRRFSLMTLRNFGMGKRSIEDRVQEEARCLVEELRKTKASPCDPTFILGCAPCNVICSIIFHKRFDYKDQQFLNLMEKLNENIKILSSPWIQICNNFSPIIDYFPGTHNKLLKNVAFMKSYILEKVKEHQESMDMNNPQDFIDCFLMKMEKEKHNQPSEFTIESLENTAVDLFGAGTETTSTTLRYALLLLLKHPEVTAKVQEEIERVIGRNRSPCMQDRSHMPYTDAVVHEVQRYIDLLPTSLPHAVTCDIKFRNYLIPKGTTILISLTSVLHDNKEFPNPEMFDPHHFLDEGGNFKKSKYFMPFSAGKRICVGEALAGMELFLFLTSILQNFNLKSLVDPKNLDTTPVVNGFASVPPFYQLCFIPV
Chain of Alpha-galactosidase A (Homo sapiens) (P06280 whole entry, looked up): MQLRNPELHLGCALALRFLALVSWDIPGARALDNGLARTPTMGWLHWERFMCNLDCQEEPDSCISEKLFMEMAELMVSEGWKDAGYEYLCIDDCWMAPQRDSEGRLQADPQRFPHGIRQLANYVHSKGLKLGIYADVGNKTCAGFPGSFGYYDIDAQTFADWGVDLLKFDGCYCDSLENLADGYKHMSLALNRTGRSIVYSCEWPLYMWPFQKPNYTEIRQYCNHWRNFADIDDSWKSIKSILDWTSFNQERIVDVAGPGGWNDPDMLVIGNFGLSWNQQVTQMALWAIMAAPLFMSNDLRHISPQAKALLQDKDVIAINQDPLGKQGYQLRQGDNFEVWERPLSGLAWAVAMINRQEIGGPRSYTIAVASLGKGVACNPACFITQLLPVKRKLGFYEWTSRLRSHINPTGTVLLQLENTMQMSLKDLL
Chain of Pyruvate kinase PKM (Homo sapiens) (P14618 whole entry, looked up): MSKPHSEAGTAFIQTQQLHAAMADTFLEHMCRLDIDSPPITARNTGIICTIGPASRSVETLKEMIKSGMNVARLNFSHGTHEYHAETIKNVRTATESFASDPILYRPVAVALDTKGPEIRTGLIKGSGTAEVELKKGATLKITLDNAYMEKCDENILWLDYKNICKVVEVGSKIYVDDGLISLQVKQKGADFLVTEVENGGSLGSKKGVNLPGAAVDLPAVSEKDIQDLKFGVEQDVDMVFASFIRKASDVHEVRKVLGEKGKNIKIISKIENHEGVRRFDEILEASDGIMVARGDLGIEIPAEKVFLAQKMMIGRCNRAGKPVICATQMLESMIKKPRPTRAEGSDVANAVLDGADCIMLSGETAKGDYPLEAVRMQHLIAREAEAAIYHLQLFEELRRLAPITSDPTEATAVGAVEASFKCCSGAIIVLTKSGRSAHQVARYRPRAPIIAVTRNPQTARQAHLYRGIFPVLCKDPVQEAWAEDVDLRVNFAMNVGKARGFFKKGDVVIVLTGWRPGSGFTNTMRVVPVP

Take `O=C(O)CCCC[C@H]1CCSS1`: the activity change, negative = inhibition in test [1] is -4.68% [at 38 µM] (inactive); in test [3], -1.58% [at 38 µM] (inactive). The Potency entry in test [2], in [7], in test [8], in test [10] and in test [15] was “inactive” throughout. Further, in test [4], the activity, negative = inhibition is -7.28% [at 38 µM] (inactive). Also, the Potency in test [5] and in [6] was > 46 µM (inactive) each time. Moreover, the molecule was classed as inactive in test [9], in [11], in test [12], in [13] and in test [14].

Turning to `C[N+](C)(C)/N=C\c1ccc(O)c(O)c1`, the figures for the activity change, negative = inhibition in [1] and in test [3] were 4.59% (inactive) and 8.29% (inactive), respectively. Moreover, the Potency in test [2] is 10 µM (active); in test [5] it was > 46 µM (inactive); in test [6], > 9.22 µM (inactive). Further, in [4], the activity, negative = inhibition is 3.02% (inactive). Moreover, the Potency entry in [7] and in test [8] was “inactive” each time.

As for `N[C@H](COP(=O)(O)O)C(=O)O`, the activity change, negative = inhibition in test [1] is -5.61% [at 38 µM] (inactive); in test [3] it was 1.24% [at 38 µM] (inactive). Further, the Potency entry in test [2], in [8], in [10] and in [16] was “inactive” throughout. Further, the activity, negative = inhibition in test [4] is 20.2% [at 38 µM] (inactive). The Potency in test [5] and in test [6] was > 46 µM (inactive) each time.

`CC(C)c1ccc(O)c(O)c(=O)c1` (tested in a mixture with another compound): the Potency in test [17] is > 11.4 µM (inactive); in test [5], > 46 µM (inactive); in test [6], > 9.22 µM (inactive). For the same molecule, in test [4], the activity, negative = inhibition was 4.84% (inactive). Besides, the Potency result in [7] and in test [8] was “inactive” throughout.

Regarding `COc1cc(N=Nc2cccc(S(N)(=O)=O)c2)c2ccccc2c1N`, the results for the Potency in [17], in test [5] and in test [6] were > 11.4 µM (inactive), > 46 µM (inactive) and > 9.22 µM (inactive), respectively. In addition, the Potency entry in test [7] and in test [8] was “inactive” throughout.
